The values that follow come from PubChem BioAssay.

Assay [1] relates to Wnt5a (protein binding on small-molecule microarray). The assay is described as follows: Wnt5a binders on small-molecule microarray, primary screen, biophysical, 635/667 nm fluorescence (AID 1142).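 Also: fluorescence read at 667 nm with signal to noise per printed feature.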 The following applies: 635 nm fluorescence, higher = more signal.
Assay [2] is described as follows: cell viability in Huh7 cells, primary screen, cytotoxicity control for HCV replication inhibitor project, CellTiter-Glo luminescence, basal, 48 h (AID 1143).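 Also: Huh7 hepatoma cells carrying a hepatitis C replication reporter with no stimulus; test concentration not given here.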 The conditions noted are these: Huh7 HCV replicon, higher = more signal, called active from +8 up or from −8 down.
The nature of assay [3]: P. aeruginosa biofilm formation inhibitors, primary screen, PAO1 strain, BacTiter-Glo luminescence, LB-PBS (AID 1144). The following applies: 12 h, higher = more signal.
A short description of assay [4]: CREB reporter modulators without forskolin, primary screen, cell-based, PC12, CRE-LacZ reporter, unstimulated (AID 1145). The following applies: no forskolin, luminescence, 4.5 h, higher = more signal, called active from +8 up or from −8 down.
A short description of assay [5]: CREB reporter modulators under forskolin, primary screen, cell-based, PC12, CRE-LacZ reporter, forskolin-stimulated (AID 1146).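 Also: PC12 cells with 6xCRE LacZ reporter stimulated by forskolin 10 µM; beta-galactosidase reporter signal reflecting CREB driven transcription.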 The conditions noted are these: luminescence, 4.5 h, higher = more signal, called active from +8 up or from −8 down.
Assay [6] has as its target Streptavidin (Streptomyces avidinii) (UniProt P22629). As to the kind of experiment: streptavidin binders on small-molecule microarray, primary screen, artefact control for SMM compound annotation, biophysical, 635/667 nm fluorescence (AID 1147).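 Also: signal reflects streptavidin binding to arrayed compounds as a control protein.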 The following applies: streptavidin binding, higher = more signal.
The nature of assay [7]: small-molecule binders of probe aInhba, primary screen, biochemical, small-molecule microarray, 635/667 nm fluorescence (AID 1148).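 Also: score merges 667nm spot fluorescence with signal-to-noise for antibody binding to printed compounds.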 The following applies: higher = more signal.
In assay [8] the target is Torsin-1A (Homo sapiens) (UniProt O14656). As to the kind of experiment: torsin A binders from cell lysate, primary screen, small-molecule microarray, wild-type, 635/667 nm (AID 1149). The conditions noted are these: COS7 hTOR1A-WT lysate, 635 nm fluorescence, higher = more signal.
Sequence of Torsin-1A (Homo sapiens) (O14656 whole entry, looked up): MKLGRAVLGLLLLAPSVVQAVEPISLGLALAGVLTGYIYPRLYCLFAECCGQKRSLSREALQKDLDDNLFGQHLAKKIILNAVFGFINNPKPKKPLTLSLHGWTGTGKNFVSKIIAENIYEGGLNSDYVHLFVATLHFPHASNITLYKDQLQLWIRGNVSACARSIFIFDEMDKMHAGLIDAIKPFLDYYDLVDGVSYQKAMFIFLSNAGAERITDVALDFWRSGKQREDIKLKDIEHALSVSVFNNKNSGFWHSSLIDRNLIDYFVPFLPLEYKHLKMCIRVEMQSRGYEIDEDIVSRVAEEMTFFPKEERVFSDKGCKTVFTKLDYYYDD
Assay [9] has the same target. As to the kind of experiment: small-molecule binders of mutant TOR1A in lysate, primary screen, cell lysate, small-molecule microarray, COS7 lysate, 635/667 nm fluorescence (AID 1150).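 Also: score pools 667 nm emission and signal to noise measuring lysate protein binding.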 The following applies: COS7 hTOR1A mutant lysate, 635 nm fluorescence, higher = more signal.
Assay [10] relates to Sonic hedgehog protein (Shh). The assay is described as follows: small-molecule binders of Shh protein, primary screen, biochemical, small-molecule microarray, 635/667 nm fluorescence (AID 1151).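 Also: Shh protein binding to compounds spotted on small-molecule microarray slides; score combines spot fluorescence intensity with signal-to-noise across triplicate slides.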 The following applies: small-molecule microarray binding, 635 nm fluorescence; higher = more signal.
A short description of assay [11]: E. coli DRC41 culture turbidity changes, primary screen, E. coli filamentation inducer project, strain DRC41, OD650, 48 h (AID 1152).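 Also: E. coli MC1000 strain DRC41 lacking acrAB efflux pump and sulA.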 The conditions noted are these: E. coli DRC41 (acrAB sulA), higher = more signal, called active from +8 up or from −8 down.
Assay [12] can be described thus: small-molecule binders of probe aLefty1, primary screen, biochemical, small-molecule microarray, 635/667 nm fluorescence (AID 1153).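 Also: score merges spot fluorescence with signal-to-noise ratio from the scanned slide images.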 The following applies: higher = more signal.
Assay [13] is described as follows: PSAC antagonists in infected red cells, primary screen, cell-based, P. falciparum Indochina, OD700, 1 h (AID 1154). The conditions noted are these: P. falciparum Indochina infected RBC osmotic lysis, higher = more signal, called active from +8 up or from −8 down.
Assay [14] is described as follows: PSAC antagonists in infected red cells, primary screen, cell-based, P. falciparum Indochina, OD700, 2 h (AID 1155).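 Also: lysis reports solute entry through the parasite surface anion channel PSAC; channel blockers reduce lysis of infected cells.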 The conditions noted are these: P. falciparum Indochina infected erythrocytes, osmotic lysis OD700; higher = more signal, called active from +8 up or from −8 down.
Assay [15] is described as follows: osmotic lysis modulators in infected erythrocytes, primary screen, PSAC antagonist project, cell-based, P. falciparum Indochina, OD700, 3 h (AID 1156). The following applies: higher = more signal, called active from +8 up or from −8 down.
The nature of assay [16]: PSAC antagonists in infected red cells, primary screen, cell-based, P. falciparum Indochina, OD700, 18 h (AID 1157). The following applies: P. falciparum Indochina infected erythrocytes, osmotic lysis OD700, 18 h; higher = more signal, called active from +8 up or from −8 down.
The nature of assay [17]: modulators of S6 phosphorylation in cells, primary screen, cell-based, A549, cytoblot, luminescence, serum-stimulated (AID 1158).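 Also: serum-stimulated A549 lung adenocarcinoma cells; signal is phosphorylated S6 detected by cytoblot immunostaining with HRP secondary.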 The following applies: A549 phospho-S6 cytoblot, 5 h, higher = more signal.
The target of assay [18] is NADPH oxidase 2 (Homo sapiens) (UniProt P04839). The assay is described as follows: NOX2-dependent H2O2 signal modulators, primary screen, NOX inhibitor project, cell-based, HEK293-NOX2, PMA-stimulated, Amplex Red fluorescence (AID 1159). Also: test concentration not given here. The conditions noted are these: 45 min, higher = more signal, called active from +8 up or from −8 down.
Sequence of NADPH oxidase 2 (Homo sapiens) (P04839 whole entry, looked up): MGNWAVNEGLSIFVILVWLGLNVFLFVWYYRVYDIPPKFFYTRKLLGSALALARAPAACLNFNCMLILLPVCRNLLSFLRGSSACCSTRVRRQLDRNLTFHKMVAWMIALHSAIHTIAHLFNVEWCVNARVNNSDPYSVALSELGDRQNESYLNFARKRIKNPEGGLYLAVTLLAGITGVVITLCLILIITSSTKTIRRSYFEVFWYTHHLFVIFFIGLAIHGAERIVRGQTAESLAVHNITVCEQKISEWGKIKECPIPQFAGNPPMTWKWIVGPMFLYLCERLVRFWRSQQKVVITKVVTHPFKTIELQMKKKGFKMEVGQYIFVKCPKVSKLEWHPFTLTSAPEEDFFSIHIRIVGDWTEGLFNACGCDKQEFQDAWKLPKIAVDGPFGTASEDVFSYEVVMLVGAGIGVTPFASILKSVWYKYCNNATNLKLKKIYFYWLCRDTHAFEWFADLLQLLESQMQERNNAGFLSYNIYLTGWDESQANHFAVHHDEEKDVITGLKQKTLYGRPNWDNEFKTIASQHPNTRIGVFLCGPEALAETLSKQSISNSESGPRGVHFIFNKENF
In assay [19] the target is NADPH oxidase 4 (Homo sapiens) (UniProt Q9NPH5). As to the kind of experiment: NOX4-dependent H2O2 signal modulators, primary screen, NOX inhibitor project, cell-based, HEK293-NOX4, tetracycline-induced, Amplex Red fluorescence (AID 1160). The conditions noted are these: 45 min, higher = more signal, called active from +8 up or from −8 down.
Sequence of NADPH oxidase 4 (Homo sapiens) (Q9NPH5 whole entry, looked up): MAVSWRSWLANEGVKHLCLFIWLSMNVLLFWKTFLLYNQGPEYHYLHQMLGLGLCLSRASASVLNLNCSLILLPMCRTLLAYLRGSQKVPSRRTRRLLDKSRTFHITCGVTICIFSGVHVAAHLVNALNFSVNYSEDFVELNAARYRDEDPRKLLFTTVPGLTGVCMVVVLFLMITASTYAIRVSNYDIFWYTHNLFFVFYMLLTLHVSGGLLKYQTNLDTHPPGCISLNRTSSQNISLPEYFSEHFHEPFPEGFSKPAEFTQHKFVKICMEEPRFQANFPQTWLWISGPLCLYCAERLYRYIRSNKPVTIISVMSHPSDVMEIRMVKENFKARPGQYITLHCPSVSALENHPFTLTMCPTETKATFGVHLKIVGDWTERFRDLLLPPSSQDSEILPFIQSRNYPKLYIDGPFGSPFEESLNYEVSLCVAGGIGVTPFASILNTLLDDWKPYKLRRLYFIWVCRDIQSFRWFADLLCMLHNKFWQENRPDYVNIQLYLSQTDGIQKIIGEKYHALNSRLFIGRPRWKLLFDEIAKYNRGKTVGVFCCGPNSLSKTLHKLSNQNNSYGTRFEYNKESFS
The target in assay [20] is NADPH oxidase 5 (Homo sapiens) (UniProt Q96PH1). As to the kind of experiment: NOX5-dependent H2O2 signal modulators, primary screen, NOX inhibitor project, cell-based, HEK293-NOX5, Amplex Red fluorescence (AID 1161). The conditions noted are these: HEK293-NOX5, ionomycin, 45 min, higher = more signal.
Sequence of NADPH oxidase 5 (Homo sapiens) (Q96PH1 whole entry, looked up): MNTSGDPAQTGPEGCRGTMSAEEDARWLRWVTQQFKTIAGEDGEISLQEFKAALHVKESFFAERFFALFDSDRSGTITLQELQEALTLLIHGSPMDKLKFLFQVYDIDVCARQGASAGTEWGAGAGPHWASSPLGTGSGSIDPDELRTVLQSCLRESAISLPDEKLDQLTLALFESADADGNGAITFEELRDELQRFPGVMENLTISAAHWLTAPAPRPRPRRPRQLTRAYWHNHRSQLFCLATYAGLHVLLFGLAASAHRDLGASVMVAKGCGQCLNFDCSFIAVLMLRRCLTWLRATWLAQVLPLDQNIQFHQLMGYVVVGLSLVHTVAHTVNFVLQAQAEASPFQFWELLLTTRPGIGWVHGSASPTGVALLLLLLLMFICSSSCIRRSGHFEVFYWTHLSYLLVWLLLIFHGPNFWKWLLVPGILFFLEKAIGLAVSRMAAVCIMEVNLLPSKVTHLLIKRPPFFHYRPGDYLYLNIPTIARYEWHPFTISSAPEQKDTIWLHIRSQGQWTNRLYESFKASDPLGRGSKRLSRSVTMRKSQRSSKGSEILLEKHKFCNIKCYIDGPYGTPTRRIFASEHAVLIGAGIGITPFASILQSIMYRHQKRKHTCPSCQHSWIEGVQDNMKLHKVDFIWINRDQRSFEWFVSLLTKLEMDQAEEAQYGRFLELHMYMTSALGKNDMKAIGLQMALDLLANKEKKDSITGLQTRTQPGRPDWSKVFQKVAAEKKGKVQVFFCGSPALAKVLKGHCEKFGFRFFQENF

Active and inactive are the calls of the source. Unless noted, no rule for the calls is given here.

Sequence of Streptavidin (Streptomyces avidinii) (P22629 whole entry, looked up): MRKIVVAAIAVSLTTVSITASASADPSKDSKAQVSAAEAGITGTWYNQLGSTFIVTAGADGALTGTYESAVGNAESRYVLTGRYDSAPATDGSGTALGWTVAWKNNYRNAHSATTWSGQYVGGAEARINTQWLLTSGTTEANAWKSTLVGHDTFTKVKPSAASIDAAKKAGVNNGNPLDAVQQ

Regarding `C=CCNC(=O)[C@@H]1[C@H]2C(=O)O[C@H](c3ccccc3)[C@H](c3ccccc3)N2[C@H](c2ccc(O)cc2)[C@@]12C(=O)N(C(=O)OCCOC)c1ccc(C#CCC(C(=O)OC)C(=O)OC)cc12`, the composite z-score was determined as 0.259 in assay [1]; 0.0198 in assay [6]; 0.0074 in assay [7]; 0.586 in the assay with Torsin-1A (Homo sapiens) [8]; 1.3 with Torsin-1A (Homo sapiens) [9]; 1.37 in assay [10]. This molecule also had a composite z-score in [12] of 0.0026. Besides, the z-score is -3.02 (inactive) in [2]; 0.132 (inactive) in [3]; -0.438 (inactive) in assay [4]; 0.416 (inactive) in [5]; 1.17 (inactive) in assay [11]; 2.41 (inactive) in assay [13]. For the same molecule, the z-score is 0.225 (inactive) in assay [14]; -0.451 (inactive) in [15]; 0.393 (inactive) in [16]; 0.0945 in assay [17]; 0.932 (inactive) in assay [18]; 0.584 (inactive) in [19]. In assay [20], this molecule gave a z-score of 0.831.
Regarding `CCCCN1CC=CC23O[C@@H]4/C=C\CCC(C)OC(=O)C4[C@H]2C(=O)N(CCO)[C@@H]3C1=O` (stereo not given in full), the composite z-score in assay [1] is -0.122; in [6], -1.52; in assay [7] it was -0.0494; with Torsin-1A (Homo sapiens) [8], 2.84; with Torsin-1A (Homo sapiens) [9] it was 2.94; in assay [10], -0.0956. Besides, in assay [12], the composite z-score is -0.386. Moreover, the z-score in [2] is -1.08 (inactive); in assay [3] it was -1.31 (inactive); in [4], -0.627 (inactive); in assay [5] it was -0.0432 (inactive); in assay [11], 1.36 (inactive); in assay [13], 2.6 (inactive). In addition, the z-score in assay [14] is 0.254 (inactive); in [15], 0.336 (inactive); in assay [16] it was 0.479 (inactive); in assay [17], 0.7; in [18], 1.01 (inactive); in assay [19] it was 0.416 (inactive). Also, the z-score in assay [20] is 2.29.
For the molecule `CN1C(=O)C2C=CC(C(O)COCc3ccccc3)N(Nc3ccc([N+](=O)[O-])cc3[N+](=O)[O-])C2C1=O` (stereo not given), the composite z-score in assay [1] is 0.727; in assay [6], -0.387; in [7], 0.0442; in the assay with Torsin-1A (Homo sapiens) [8], -0.306; in the assay with Torsin-1A (Homo sapiens) [9], 0.713; in assay [10] it was -0.997. The same molecule displayed a composite z-score in assay [12] of 0.332. The z-score in assay [2] was 0.615 (inactive); in assay [3], -0.73 (inactive); in assay [4] it was 1.01 (inactive); in assay [5], -0.252 (inactive); in assay [11], -0.416 (inactive); in [13], 3.59 (inactive). Further, the z-score in [14] was 1.4 (inactive); in assay [15] it was -0.0794 (inactive); in assay [16] it was 1.05 (inactive); in assay [17], -0.859; in assay [18], 0.223 (inactive); in [19], -2.17 (inactive). For the same molecule, the z-score in [20] is -0.914.
Turning to `Cc1ccc(S[C@]2(C(=O)NC(C)C)CC(=O)N(Cc3ccccc3)[C@@H]2c2ccc(CO)cc2I)cc1`, the composite z-score is -0.114 in assay [1]; -0.864 in assay [6]; -0.128 in assay [7]; -0.782 with Torsin-1A (Homo sapiens) [8]; 0.0888 with Torsin-1A (Homo sapiens) [9]; -0.421 in assay [10]. In addition, the composite z-score in assay [12] was determined as 0.164. In addition, the z-score in assay [2] was -1.99 (inactive); in assay [3], 1.2 (inactive); in assay [4], 0.0548 (inactive); in assay [5], 0.0831 (inactive); in [11], 0.214 (inactive); in assay [13], 5.59 (inactive). Moreover, the z-score in assay [14] was 0.654 (inactive); in assay [15], 0.59 (inactive); in assay [16], 0.231 (inactive); in assay [17], -0.35; in assay [18] it was 0.671 (inactive); in assay [19], -0.818 (inactive). This molecule also had a z-score in assay [20] of 1.76.
